Among all 310,000 compounds or so, about 1,200 (0.39%) were called active. The rule behind the calls is not given here. A selection follows. Measured potencies and affinities stand elsewhere.
Molecular target: Large T antigen (Simian virus 40) (UniProt P03070)
Experiment: TAg ATPase/helicase activity blockers – biochemical (AID 1903)
Conditions: SV40 large T antigen ATPase/helicase inhibition assay; at 20 µM; hits give high values

Chain of Large T antigen (Simian virus 40) (P03070 whole entry, looked up): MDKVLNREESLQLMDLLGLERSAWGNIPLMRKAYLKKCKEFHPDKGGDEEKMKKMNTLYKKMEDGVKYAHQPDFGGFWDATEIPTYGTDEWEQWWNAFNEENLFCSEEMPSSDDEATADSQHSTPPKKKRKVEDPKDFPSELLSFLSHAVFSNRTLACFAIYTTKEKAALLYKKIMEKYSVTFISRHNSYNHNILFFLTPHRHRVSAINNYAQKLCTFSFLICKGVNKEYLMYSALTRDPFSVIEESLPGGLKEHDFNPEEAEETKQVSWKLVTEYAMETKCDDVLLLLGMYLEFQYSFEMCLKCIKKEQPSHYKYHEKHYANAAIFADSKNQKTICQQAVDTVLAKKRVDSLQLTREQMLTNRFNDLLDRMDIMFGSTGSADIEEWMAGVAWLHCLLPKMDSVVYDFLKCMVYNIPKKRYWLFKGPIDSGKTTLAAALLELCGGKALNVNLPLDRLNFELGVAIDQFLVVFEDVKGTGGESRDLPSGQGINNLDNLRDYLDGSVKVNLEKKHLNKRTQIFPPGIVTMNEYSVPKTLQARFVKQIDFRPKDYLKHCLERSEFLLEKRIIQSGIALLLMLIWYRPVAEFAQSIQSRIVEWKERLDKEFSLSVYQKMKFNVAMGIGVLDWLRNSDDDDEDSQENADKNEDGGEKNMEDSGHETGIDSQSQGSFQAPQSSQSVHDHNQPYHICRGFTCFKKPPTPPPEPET

inhibition, inactive:
Cc1nc2cc(-c3sccc3-n3cccc3)nn2c(C)c1C 5.6%
Cc1ccc(NS(=O)(=O)c2ccc(CCC(=O)NCc3cccnc3)cc2)cc1 7.61%
COC(=O)c1ccc(COc2cccc3c2CCN(Cc2ccccc2)C3=O)o1 4.93%
Brc1ccc2[nH]c3c(NCc4ccccn4)ncnc3c2c1 4.68%
O=C(Nc1ccccc1)N(Cc1ccccc1)C1=NCCS1 5.16%
O=C(O)COc1ccccc1/C=N/NC(=O)CN1CCN(Cc2ccccc2Cl)CC1 2.27%
CCOC(=O)c1c(NC(=O)/C=C\C(=O)O)sc(C)c1-c1ccccc1 12.2%
CCOC(=O)c1c(NC(=O)/C=C/C(=O)O)sc(C)c1-c1ccc(Cl)cc1 47.5%
CCOC(=O)CNc1c(-c2ccc(OC)cc2)nc2ccc(Cl)cn12 19.4%
CCOC(=O)CNc1c(-c2ccccc2)nc2ccc(Cl)cn12 13.6%
O=C(Nc1c(-c2ccccc2)nc2ccccn12)c1ccco1 19.3%
CCOC(=O)CNc1c(-c2ccc(Cl)cc2)nc2cnccn12 14.1%
COCCNc1c(-c2ccc(O)cc2)nc2ccc(Cl)cn12 25.7%
OCCNc1nc(Cl)nc(NCc2ccco2)n1 3.58%
CC(C)c1ccc(Nc2nc(Cl)nc(NCc3ccco3)n2)cc1 23.9%
Cc1ccc2[nH]c(=O)c(-c3nc4ccccn4c3NCc3ccco3)cc2c1 26%
Cc1ccc(CCNC(=O)C2CCCN(S(=O)(=O)c3cccc4nsnc34)C2)cc1 (stereo unspecified) 4.61%
CN(C)/C=C/C(=O)c1ccc(Cl)c([N+](=O)[O-])c1 11.3%
Cc1ccc(-n2nnnc2SCC(=O)Nc2ccc(N3CCN(C)CC3)cc2)c(C)c1 17.6%
COc1ccc2[nH]cc(C(=O)CN3CCCCC3)c2c1 20.3%
O=C(NCCC1=CCCCC1)Nc1ccc2nsnc2c1 -1.37%
Cn1c(N)c(C(=O)COC(=O)c2ccc(S(=O)(=O)N3CCCCC3)cc2)c(=O)n(C)c1=O 2.82%
CCc1noc(C)c1C(=O)Nc1nnc(C2CCCCC2)s1 16%
COC(=O)c1c([N+](=O)[O-])c(OC)c(OC)c(OC)c1[N+](=O)[O-] 2.68%
COC(=O)[C@H](CCSC)NS(=O)(=O)c1ccccc1Br 24.3%
Cc1cccc(NC(=O)c2ccc(NC(=O)CC3SC(N4CCCC4)=NC3=O)cc2)n1 (stereo unspecified) 12.5%
CC1CCCN(S(=O)(=O)c2ccc(CN3C(=O)c4cccnc4C3=O)cc2)C1 (stereo unspecified) 9.07%
Cc1cccc(N=C2NC(=O)/C(=C/C=C/c3ccco3)S2)c1C 5.68%
CCCCn1c(N)c(N(CC)C(=O)/C=C/c2ccco2)c(=O)[nH]c1=O 5.15%
CCc1ccc(N2NC(=O)/C(=C/C=C/c3ccco3)C2=O)cc1 22.1%
CCN1C(=O)/C(=C\c2ccco2)C(C(=O)OC)=C1C 8.18%
O=C1NN(c2ccc(F)cc2)C(=O)/C1=C\C=C\c1ccco1 19.7%
CC(C)CN1C(=O)/C(=C/c2ccco2)NC1=S 19.9%
Cc1csc2nc(CSc3nc4ccccc4o3)c(Br)n12 1.48%
Cc1c[n+]([O-])n(-c2ccc(C(=O)O)cc2)n1 2.23%
O=C(c1cc(=O)c2ccccc2o1)N1CCN(c2cccc(Cl)c2)CC1 8.8%
CC(=O)c1cccc(NS(=O)(=O)N2CCOCC2)c1 9.29%
O=C(CCCc1ccccc1)Nc1cccnc1Cl 10%
O=C(c1c(Cl)cccc1Cl)N1CCN(c2cccc3[nH]ccc23)CC1 23.6%
O=[N+]([O-])c1cccc(CN2CCN(c3cccc4[nH]ccc34)CC2)c1 27.1%
Cc1ccc(S(=O)(=O)N2CCC(C(=O)NNC(=O)c3ccc(F)cc3)CC2)cc1 7.95%
Cc1ccc(C)c(CSc2nnc(-c3ccccn3)n2N)c1 4.69%
CCSc1nnc2n(-c3ccc(OC)cc3)c(=O)c3c4c(sc3n12)CCCC4 2.78%
Cc1nnc2n(-c3ccccc3)c(=O)c3c4c(sc3n12)CCCC4 4.53%
CSc1nnc2n(-c3ccccc3)c(=O)c3c4c(sc3n12)CCC4 3.42%
Cc1cccc(-n2c(=O)c3c4c(sc3n3c(=S)[nH]nc23)CCC4)c1 34.1%
COc1ccc(-n2c(=O)c3c4c(sc3n3c(=S)[nH]nc23)CCCC4)cc1 2.8%
COc1ccccc1-n1c(=O)c2c3c(sc2n2c(=S)[nH]nc12)CCC3 30.3%
COc1ccccc1C1(O)C(=O)Nc2ccc(C)cc21 (stereo unspecified) 9.43%
CS(=O)(=O)N1CCN(c2ncnc3c2cnn3-c2ccccc2)CC1 1.55%
CC1=CC(=C(C#N)C#N)C=C(C)N1CCN1CCN(C(=O)Nc2ccc(Cl)c(Cl)c2)CC1 3.99%
Cc1cc(/C=C2/NC(=O)NC2=O)c(C)n1-c1sc2c(c1C#N)CCCC2 17.3%
Cc1ccc(C)n1-c1sc2c(c1C#N)CCCC2 7.49%
CCOC(=O)N1CCC(N2CCN(S(=O)(=O)c3ccc(OC)cc3)CC2)CC1 4.73%
COc1ccc(OC)c(-n2c(SCC(=O)Nc3cc(C)on3)nnc2-c2c[nH]c3ccccc23)c1 -1.81%
CCN1CC2([N+](=O)[O-])CC=C(OC)C([N+](=O)[O-])(C1)C2 (stereo unspecified) -0.47%
N#CCn1c(Cc2ccccc2)nc2ccccc2c1=O 10.6%
CN(C)Cc1nc2ccccc2c(=O)n1CC#N 8.3%
O=Cc1cn(-c2ccccc2)nc1-c1ccc(F)cc1 3.65%
Cc1ccc2c(c1)N(C(=O)CCC(=O)N1CCCCC1)CCO2 9.22%
COc1ccc(-c2cc(-c3ccco3)[nH]c(=O)c2C#N)cc1OC 33.5%
N#Cc1c(-c2cccc(Br)c2)cc(-c2ccco2)[nH]c1=O 4.79%
N#Cc1c(-c2ccccc2)cc(-c2ccccc2)[nH]c1=O -4.42%
COc1ccc(-c2cc(-c3ccco3)[nH]c(=O)c2C#N)cc1 33.2%
O=C(NCCN1CCCCCC1)C1CCC(CNS(=O)(=O)c2cccc3cccnc23)CC1 (stereo unspecified) 10.5%
CCCN1CCN(CCCNC(=O)CCN2C(=O)COc3ccccc32)CC1 15.1%
COc1ccc(CCNC(=O)Cn2cnc3scc(-c4ccccc4)c3c2=O)cc1OC 5.46%
Cn1nc(C(=O)Nc2ccc(S(=O)(=O)N3CCCC3)cc2)ccc1=O 0.66%
Cc1ccc(C(=O)Nc2ccncc2)cc1[N+](=O)[O-] 13%
Nc1n[nH]c(N)c1N=Nc1ccc(F)cc1 13.8%
Cc1ccc(N=Nc2c(N)n[nH]c2N)cc1 25%
COc1cc2[nH]c3c(=O)n4c(nc3c2cc1OC)SCCC4 7.73%
Cc1cccc(NNC(=O)C2CCC2)c1 10.2%
N#Cc1c(NC(=O)c2ccco2)sc2c1CCC2 28.5%
N#Cc1c(NC(=O)/C=C/c2ccco2)sc2c1CCCC2 11.5%
O=C(CCc1nnc2ccc(NCc3ccco3)nn12)Nc1ccccc1F 14.6%
CCN(c1ccccc1)S(=O)(=O)c1cccc(C(=O)NCC(c2ccco2)N2CCCC2)c1 (stereo unspecified) 20.1%
O=S1(=O)N=C(Nc2ccc(N3CCOCC3)cc2)c2ccccc21 7.37%
CCN(CC)S(=O)(=O)c1ccc(NC2=NS(=O)(=O)c3ccccc32)cc1 5.33%
CN(C)CCOC(=O)C12CC3(C)CC(C)(CC(C)(C3)C1)C2 20.7%
COc1cc(/C=C2\S/C(=N/S(=O)(=O)c3ccccc3)NC2=O)c([N+](=O)[O-])cc1OC 23%
COc1ccc(S(=O)(=O)/N=C2/NC(=O)/C(=C\c3cc(OC)c(OC)cc3[N+](=O)[O-])S2)cc1 31.5%
Cc1ccnc(NC(c2ccccc2O)c2oc(CO)cc(=O)c2O)c1 (stereo unspecified) 13.4%
COc1cccc(CN2CCN(Cc3nc4c(s3)CCCC4)CC2CCO)c1 (stereo unspecified) 7.56%
N#Cc1ccc(Oc2ccc(S(=O)(=O)N3CCOCC3)cn2)cc1 8.88%
O=C1Nc2ccccc2/C1=C/c1ccccc1Cl 4.98%
O=C1NC(=O)/C(=C/c2ccccc2Cl)N1 2.2%
O=C1CCC(C(=O)OCC(=O)c2ccccc2)N1 (stereo unspecified) -3.04%
Cc1ccc([C@@H]2[C@@H]3C(=O)N(C)C(=O)[C@@H]3[C@]3(C)C(=O)N(Cc4ccccn4)CC(=O)N23)o1 21.8%
CC(C)C1=Nc2cccc3cccc(c23)N1 31.8%
CC1=Nc2cccc3cccc(c23)N1 14.5%
NS(=O)(=O)c1ccc(CNS(=O)(=O)c2ccc3ccccc3c2)cc1 8.92%
O=S1(=O)N=C(N(CCO)/N=C/c2ccccc2)c2ccccc21 -0.93%
CC(=O)Nc1ccc2c(c1)CCc1ccccc1-2 2.87%
O=C(O)CCCc1ccc2c(c1)CCc1ccccc1-2 4.11%
CCCCNC(=S)NNC(=O)c1c(Cl)c(C)nn1C 13.2%

Source: PubChem BioAssay AID1903 (Southern Research Specialized Biocontainment Screening …, 2009)
